Compounds without any hit were thinned out: in the full panel of roughly 79,000, 15% have a hit. Activity calls are given as the source filed them. Rule as the data show it: active = growth inhibition above about 70%; inactive = the rest.
Key:
[1] = NCI Yeast Anticancer Drug Screen. Data for the wt2 strain (AID 169);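 also: 0% = growth of vehicle-treated yeast cultures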; conditions: S. cerevisiae wt2 strain growth inhibition, active compounds read high
Outline: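 Genetically defined yeast strains from a DNA-repair/cell-cycle panel were used. Compound-exposed yeast growth was measured, and the inhibition was calculated relative to vehicle treatment.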

[2] = NCI Yeast Anticancer Drug Screen. Data for the mlh1 strain (AID 171);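 also: 0% = growth of vehicle-treated control cultures of the same strain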; conditions: S. cerevisiae mlh1 strain growth inhibition, active compounds read high
Outline: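 Here the genetically defined yeast mutant is grown with each compound, and the extent to which its growth falls below that of vehicle-exposed cells is reported.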

[3] = NCI Yeast Anticancer Drug Screen. Data for the sgs1 strain (AID 173);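 also: 0% = growth of vehicle-only control cultures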; conditions: S. cerevisiae sgs1 mutant, active compounds read high
Outline: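 Relative growth inhibition, referenced to vehicle, was determined in a yeast strain with a defined alteration affecting DNA damage repair or cell cycle control after compound exposure.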

[4] = NCI Yeast Anticancer Drug Screen. Data for the mlh1 rad18 strain (AID 175); conditions: S. cerevisiae mlh1 rad18 strain growth inhibition, active compounds read high
Outline: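 In this whole-cell yeast screen, a strain with altered DNA damage repair is challenged with compound, and its growth is measured against matched vehicle-treated controls.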

[5] = NCI Yeast Anticancer Drug Screen. Data for the rad18 strain (AID 177); conditions: S. cerevisiae rad18 mutant growth inhibition, active compounds read high
Outline: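 Screen uses a yeast strain with a defined lesion in DNA damage repair; compound effect is read as loss of growth compared to untreated vehicle cultures.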

[6] = NCI Yeast Anticancer Drug Screen. Data for the rad52 strain (AID 147);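 also: 0% = growth of vehicle-treated control cultures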; conditions: S. cerevisiae rad52 mutant growth inhibition, active compounds read high
Outline: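 Measured: yeast growth inhibition. System: strain with a defined DNA damage repair alteration. Reference: vehicle-treated control cultures.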

[7] = NCI Yeast Anticancer Drug Screen. Data for the wt1 strain (AID 149);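 also: 0% = growth of vehicle-treated wt1 cultures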; conditions: S. cerevisiae wt1 strain (SPY 50644) growth inhibition, active compounds read high
Outline: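 Yeast wt1 strain exposed to compounds; growth inhibition measured relative to vehicle-treated controls.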

[8] = NCI Yeast Anticancer Drug Screen. Data for the rad50EPP+ strain (AID 151);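 also: 0% = growth of vehicle-treated control cultures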; conditions: S. cerevisiae rad50 mutant strain, active compounds read high
Outline: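 One strain with a rad50 alteration (rad50EPP+) was compound-treated, its growth then compared to that of vehicle controls.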

[9] = NCI Yeast Anticancer Drug Screen. Data for the mgt1 strain (AID 153); conditions: S. cerevisiae mgt1 mutant growth inhibition, active compounds read high
Outline: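 After exposure of the mgt1 yeast mutant to compound, growth was measured and reported as inhibition compared with vehicle controls.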

[10] = NCI Yeast Anticancer Drug Screen. Data for the rad50 strain (AID 155);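 also: 0% = growth of vehicle-only cultures of the same strain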; conditions: S. cerevisiae rad50 strain growth inhibition, active compounds read high
Outline: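 Yeast carrying a defined DNA repair defect were exposed to test compounds, and growth was compared with vehicle-treated controls to give percent inhibition.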

[11] = NCI Yeast Anticancer Drug Screen. Data for the mec2-1 strain (AID 157); conditions: S. cerevisiae mec2-1 strain, active compounds read high
Outline: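 Test agents were screened against the mec2-1 yeast strain, with defined DNA repair or cell cycle alteration. Growth was scored as inhibition against vehicle-only controls.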

[12] = NCI Yeast Anticancer Drug Screen. Data for the rad14 strain (AID 159);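 also: 0% = growth of vehicle-treated control cultures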; conditions: S. cerevisiae rad14 strain growth inhibition, active compounds read high
Outline: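 Yeast cells carrying a defined DNA-repair defect were exposed to compounds, and growth inhibition was calculated relative to vehicle-treated control cultures.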

[13] = NCI Yeast Anticancer Drug Screen. Data for the sgs1 mgt1 strain (AID 161);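 also: 0% = growth of cultures given vehicle only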; conditions: S. cerevisiae sgs1 mgt1 strain, active compounds read high
Outline: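 Test agents were incubated with a DNA-repair-mutant yeast strain. Growth was then read and compared against vehicle-treated controls.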

[14] = NCI Yeast Anticancer Drug Screen. Data for the CLN2oe strain (AID 163);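 also: 0% = growth of vehicle-only control cultures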; conditions: S. cerevisiae CLN2oe strain, active compounds read high
Outline: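 Here, growth inhibition in a cell-cycle-altered yeast strain after compound exposure was quantified against vehicle control growth.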

[15] = NCI Yeast Anticancer Drug Screen. Data for the cln2 rad14 strain (AID 165);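 also: 0% = growth equal to vehicle treated cultures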; conditions: S. cerevisiae cln2 rad14 strain, active compounds read high
Outline: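 Growth of compound-exposed yeast (cln2 rad14 genotype) measured and expressed as inhibition relative to vehicle.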

[16] = NCI Yeast Anticancer Drug Screen. Data for the bub3 strain (AID 167); conditions: S. cerevisiae bub3 mutant strain, active compounds read high
Outline: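 Compounds were applied to a genetically altered yeast strain carrying a cell-cycle control defect. Growth inhibition was scored against vehicle-treated controls.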

[17] = at 5.0 µM (retest, dose inferred, filed as 0.5)
[18] = at 50.0 µM (retest, dose inferred, filed as 5.0)

Measured: growth inhibition

COc1cc(NCCCCNCC(C)(C)C)c2ncccc2c1
inactive: [1]; at 1.2 µM -1% | [1]; at 3.7 µM -1% | [1]; at 11.0 µM 3% | [1]; at 33.0 µM 5% | [1]; at 100.0 µM 5% | [2]; at 1.2 µM -3% | [2]; at 3.7 µM -1% | [2]; at 11.0 µM 5% | [2]; at 33.0 µM 12% | [2]; at 100.0 µM 16% | [3]; at 1.2 µM -3% | [3]; at 3.7 µM -2% | [3]; at 11.0 µM 6% | [3]; at 33.0 µM 15% | [3]; at 100.0 µM 20% | [4]; [17] -1% | [4]; [18] 31% | [4]; at 50.0 µM 37.1% | [5]; at 1.2 µM -5% | [5]; at 3.7 µM 0% | [5]; at 11.0 µM 7% | [5]; at 33.0 µM 8% | [5]; at 100.0 µM 16%

CCCCCCCCN1COCC(COc2ccccc2C)OC1 (centres undefined)
inactive: [6]; at 1.2 µM -3% | [6]; at 3.7 µM 0% | [6]; at 11.0 µM 1% | [6]; at 33.0 µM 13% | [7]; at 1.2 µM -1% | [7]; at 3.7 µM -1% | [7]; at 11.0 µM 2% | [7]; at 33.0 µM 8% | [8]; at 1.2 µM -7% | [8]; at 3.7 µM -4% | [8]; at 11.0 µM -2% | [8]; at 33.0 µM 11% | [8]; at 100.0 µM 18% | [9]; at 1.2 µM -1% | [9]; at 3.7 µM -2% | [9]; at 11.0 µM 0% | [9]; at 33.0 µM 5% | [10]; at 1.2 µM -2% | [10]; at 3.7 µM -4% | [10]; [17] 0% | [10]; at 11.0 µM 3% | [10]; at 33.0 µM 5% | [10]; [18] 5% | [11]; at 1.2 µM -4% | [11]; at 3.7 µM -4% | [11]; [17] 3% | [11]; at 11.0 µM -6% | [11]; at 33.0 µM 2% | [11]; [18] -7% | [12]; at 1.2 µM 0% | [12]; at 3.7 µM 1% | [12]; at 11.0 µM 1% | [12]; at 33.0 µM 22% | [13]; [17] -1% | [13]; [18] 1% | [14]; at 1.2 µM -4% | [14]; at 3.7 µM 0% | [14]; at 11.0 µM -58% | [14]; at 33.0 µM 9% | [15]; [17] 20% | [15]; [18] 44% | [15]; at 50.0 µM 55.2% | [16]; at 1.2 µM -9% | [16]; at 3.7 µM -7% | [16]; [17] -25% | [16]; at 11.0 µM 5% | [16]; at 33.0 µM 15% | [16]; [18] 1% | [1]; at 1.2 µM -1% | [1]; at 3.7 µM 0% | [1]; at 11.0 µM 0% | [1]; at 33.0 µM 13% | [2]; at 1.2 µM -1% | [2]; at 3.7 µM 0% | [2]; at 11.0 µM 0% | [2]; at 33.0 µM -17% | [3]; at 1.2 µM -3% | [3]; at 3.7 µM -2% | [3]; at 11.0 µM 0% | [3]; at 33.0 µM 22% | [4]; [17] -8% | [4]; [18] -2% | [5]; at 1.2 µM -15% | [5]; at 3.7 µM -4% | [5]; at 11.0 µM 4% | [5]; at 33.0 µM 11%
active: [6]; at 100.0 µM 99% | [7]; at 100.0 µM 96% | [9]; at 100.0 µM 99% | [10]; at 50.0 µM 97.3% | [10]; at 100.0 µM 99% | [11]; at 50.0 µM 85.3% | [11]; at 100.0 µM 99% | [12]; at 100.0 µM 99% | [13]; at 50.0 µM 93.3% | [14]; at 100.0 µM 99% | [16]; at 50.0 µM 76.5% | [16]; at 100.0 µM 98% | [1]; at 100.0 µM 99% | [2]; at 100.0 µM 99% | [3]; at 100.0 µM 99% | [4]; at 50.0 µM 95% | [5]; at 100.0 µM 99%

CCN1CCC(O)(c2ccc(Oc3ccc(Cl)cc3)cc2)C(C(=O)c2ccc(Oc3ccc(Cl)cc3)cc2)C1 (centres undefined)
inactive: [6]; at 1.2 µM -10% | [6]; at 3.7 µM -14% | [6]; at 11.0 µM -16% | [6]; at 33.0 µM -6% | [6]; at 100.0 µM 12% | [7]; at 1.2 µM -51% | [7]; at 3.7 µM -27% | [7]; at 11.0 µM -44% | [7]; at 33.0 µM -46% | [7]; at 100.0 µM -8% | [8]; at 1.2 µM -7% | [8]; at 3.7 µM 0% | [8]; at 11.0 µM 4% | [8]; at 33.0 µM -2% | [8]; at 100.0 µM 7% | [9]; at 1.2 µM 30% | [9]; at 3.7 µM 64% | [9]; at 11.0 µM 42% | [9]; at 33.0 µM 47% | [9]; at 100.0 µM 59% | [10]; at 1.2 µM -20% | [10]; at 3.7 µM -7% | [10]; [17] 51% | [10]; at 11.0 µM -8% | [10]; at 33.0 µM -30% | [10]; [18] 7% | [10]; at 100.0 µM -6% | [11]; at 1.2 µM 0% | [11]; at 3.7 µM 28% | [11]; [17] 68% | [11]; at 11.0 µM 26% | [11]; at 33.0 µM 1% | [11]; [18] -2% | [11]; at 100.0 µM 8% | [12]; at 1.2 µM -4% | [12]; at 3.7 µM 16% | [12]; at 11.0 µM 11% | [12]; at 33.0 µM 21% | [12]; at 100.0 µM 45% | [14]; at 1.2 µM 28% | [14]; at 3.7 µM 44% | [14]; at 11.0 µM 35% | [14]; at 33.0 µM 33% | [14]; at 100.0 µM 16% | [15]; [17] 23% | [16]; at 1.2 µM 22% | [16]; at 3.7 µM 39% | [16]; at 11.0 µM 50% | [16]; at 33.0 µM 39% | [16]; at 100.0 µM 51% | [1]; at 1.2 µM -21% | [1]; at 3.7 µM 35% | [1]; at 11.0 µM 5% | [1]; at 33.0 µM -13% | [1]; at 100.0 µM 23% | [2]; at 1.2 µM -1% | [2]; at 3.7 µM -4% | [2]; at 11.0 µM -8% | [2]; at 33.0 µM -4% | [2]; at 100.0 µM 0% | [3]; at 1.2 µM -27% | [3]; at 3.7 µM 63% | [3]; at 11.0 µM 20% | [3]; at 33.0 µM 11% | [3]; at 100.0 µM 33% | [4]; [18] 18% | [5]; at 1.2 µM -6% | [5]; at 3.7 µM 20% | [5]; at 11.0 µM -1% | [5]; at 33.0 µM -4% | [5]; at 100.0 µM 7%
active: [10]; at 50.0 µM 83% | [11]; at 50.0 µM 93.2% | [13]; [17] 97% | [13]; [18] 98% | [13]; at 50.0 µM 89.2% | [15]; [18] 98% | [15]; at 50.0 µM 87.5% | [16]; [17] 87% | [16]; [18] 98% | [16]; at 50.0 µM 90.2% | [4]; [17] 82% | [4]; at 50.0 µM 90.5%

— PubChem BioAssay (NCI)
